Source: PubChem BioAssay
Shiga inhibitor: blocks Shiga toxin action in Vero cells; actives 9.2% (n = 290,000); AID 2315; inhibition, % at 38.7 µM; Vero cells, Shiga toxin protein synthesis inhibition reporter; in the data active = inhibition mostly above about 28%, no sharp cut-off; inactive = mostly below about 43%; also: 0% is about no effect
Cycloheximide cs: counter-screen for Shiga toxin inhibitors: cycloheximide protein synthesis inhibition; actives 12% (n = 300,000); max response, %; cell reporter, cycloheximide protein synthesis inhibition counterscreen; in the data active = max response mostly above about 13%, no sharp cut-off; inactive = mostly below about 14%; also: read at 38.3 µM for the half of the compounds with a filed dose; 0% is about no effect
HCMV inh: blocks human cytomegalovirus replication | HFF cells, HCMV-luciferase reporter, 72 h; stronger effect = lower value | activity change, negative = inhibition, % at 57.5 µM | actives 4.5% (n = 410,000); in the data active = activity change below about -60%; inconclusive = no clear call, values can overlap the other calls; inactive = above about -39%; also: % is scaled to controls: 0 for no effect and ±100 for the full control effect
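Screen run at 2 compound doses on HFFs infected with reporter HCMV, MOI 1 PFU/cell. Luciferase activity from cell lysates at 72 h post infection gave inhibition relative to buffer-only and Salinomycin wells.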
HCV inhibitor: inhibitors of hepatitis C virus infection. Huh7.5.1 HCVcc-Cre infection, luciferase reporter, 44 h. Potency, µM (doses to about 41.8 µM), for inactives: at the highest dose activity change, negative = inhibition, hits mostly inhibitors. actives 3.4% (n = 340,000). AID 651820; also: potency is read from the fitted curve at half-maximal effect; % is scaled to controls: 0 for no effect and ±100 for the full control effect
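1,000 cells/well; 4 h culture; + compound; + HCVcc-Cre (~0.5 moi); 44 h; luciferase substrate, RT 15 min; read 15 sec.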
Pf growth 96h: inhibits malaria parasite growth, 96 h | actives 6.9% (n = 320,000) | AID 504834 | P. falciparum luciferase reporter growth, 96 h | Potency, µM (highest dose often 28.7 µM), for inactives: top-dose activity change, negative = inhibition, most hits filed as inhibitors; also: potency is read from the fitted curve at half-maximal effect; % is scaled to controls: 0 for no effect and ±100 for the full control effect
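Plates of compound plus infected erythrocytes (2% hematocrit, 0.05% parasitemia final) incubate 96 hours, 37 C, 5% CO2. Detection reagent added; reduced luminescence from the parasites' luciferase reporter flags inhibition.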
Pf growth 48h: P. falciparum growth inhibition at 48 hours (one generation); P. falciparum luciferase growth in erythrocytes, 48 h; Potency, µM (doses to about 28.7 µM), inactives show at the highest dose activity change, negative = inhibition, usual class: inhibitors; actives 5.9% (n = 310,000); AID 504832; also: potency is read from the fitted curve at half-maximal effect; % is scaled to controls: 0 for no effect and ±100 for the full control effect
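Compounds are pin-transferred into medium, infected erythrocytes (2% hematocrit, 0.1% parasitemia final) are added, and plates sit one parasite generation at 37 C in 5% CO2. Detection reagent is then added and luminescence measured.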
* = called active by the depositor; [ ] = remark or other dose. In the library only some 21% were active in any assay of this set; here they are far more common. Unless noted, calls follow the shape of the dose curve; as a rule, active = well fitted inhibition curve with a large enough effect; inconclusive = small, poorly fitted or top-dose-only effect, or another doubt; inactive = no such curve, though single readings can be large or run the other way.

Results for Fc1cc(F)cc(NC(=S)N2CCC(c3ccccc3)C2)c1 (stereo not drawn) ?
Shiga inhibitor: 138*; Cycloheximide cs: 41*; HCMV inh: -33; HCV inhibitor: 13%; Pf growth 96h: 5%; Pf growth 48h: 41%

Results for COc1ccc(S(=O)(=O)N2CCCCCC2)cc1NC(=O)Cc1cc(OC)c(OC)c(OC)c1 ?
Shiga inhibitor: -3; Cycloheximide cs: 1; HCMV inh: 2; HCV inhibitor: -10%; Pf growth 96h: 3.7µM*; Pf growth 48h: inconclusive

How did CC(=O)N1CCN(S(=O)(=O)c2cccc(C(=O)Nc3ccc(F)c(F)c3)c2)CC1 do in these assays?
Shiga inhibitor: -5; Cycloheximide cs: -2; HCMV inh: 8; HCV inhibitor: -17%; Pf growth 96h: 0%; Pf growth 48h: 1%

Results for COc1ccc(N(CC(=O)N/N=C/c2cccc(OC)c2OC)S(=O)(=O)c2ccccc2)cc1 ?
Shiga inhibitor: 3; Cycloheximide cs: 6; HCMV inh: -34; HCV inhibitor: inconclusive; Pf growth 96h: inconclusive; Pf growth 48h: inconclusive

How did O=C(c1cccc(C(F)(F)F)c1)C1CCCN(C(=O)/C=C/c2cnc[nH]2)C1 (stereo not drawn) do in these assays?
Shiga inhibitor: 3; Cycloheximide cs: 6; HCMV inh: -12; Pf growth 96h: 14%; Pf growth 48h: 22%

What do the screens show for `O=S(=O)(c1ccc(F)cc1)N1CCN(CCc2ccccc2)CC1`?
Shiga inhibitor: -10; Cycloheximide cs: -1; HCMV inh: -28; HCV inhibitor: -13%; Pf growth 96h: inconclusive; Pf growth 48h: 34%

What do the screens show for `COc1ccc2c(c1)c1c(c(=O)n(-c3ccc(OC)c(OC)c3)c(=O)n1CC(=O)N1CCCC1)n2C`?
HCMV inh: 15

How did COc1ccc(OC)c(N(CC(=O)Nc2ccccc2)S(=O)(=O)c2ccccc2)c1 do in these assays?
Cycloheximide cs: 1; HCMV inh: inconclusive; HCV inhibitor: inconclusive; Pf growth 96h: inconclusive; Pf growth 48h: inconclusive

What do the screens show for `CC1(c2ccc(Cl)cc2)NC(=O)N(CC(=O)N2CCN(S(=O)(=O)c3ccccc3)CC2)C1=O` (stereo not drawn)?
HCMV inh: -19; HCV inhibitor: 17%; Pf growth 96h: inconclusive; Pf growth 48h: inconclusive

What do the screens show for `CCN1CCN(c2cc(C)c3cc(NC(=S)NCCN(C)C)ccc3n2)CC1`?
Shiga inhibitor: -5; Cycloheximide cs: 2; HCMV inh: 32; HCV inhibitor: inconclusive; Pf growth 96h: 70%; Pf growth 48h: inconclusive

Results for COc1ccccc1N(C)S(=O)(=O)c1ccc(Cl)c(C(=O)NCc2ccco2)c1 ?
HCMV inh: -25; HCV inhibitor: -7%

Results for CCc1ccc2nc(SCC(=O)N3CC(=O)Nc4ccccc43)c(C#N)cc2c1 ?
Shiga inhibitor: 15; Cycloheximide cs: -2; HCMV inh: 40; HCV inhibitor: 4.5µM*; Pf growth 96h: 12µM*; Pf growth 48h: -7%

How did COc1ccccc1-n1nnnc1SCC(=O)N1CCCC1=O do in these assays?
Shiga inhibitor: 2; Cycloheximide cs: -2; HCMV inh: 32; HCV inhibitor: 10%; Pf growth 96h: 55%; Pf growth 48h: 27%

Results for CCOC(=O)N1CCC(NC(=O)CSCc2nc(-c3ccc(OCC)cc3)oc2C)CC1 ?
Shiga inhibitor: 8; Cycloheximide cs: 10; HCMV inh: inconclusive; HCV inhibitor: inconclusive; Pf growth 96h: -2%; Pf growth 48h: 12µM*

How did CCOc1cc(CNc2ccc(N3CCCC3)cc2)cc(Cl)c1OC do in these assays?
Shiga inhibitor: 41*; Cycloheximide cs: 20; HCMV inh: 65; HCV inhibitor: 12%; Pf growth 96h: 5.2µM*; Pf growth 48h: 2.9µM*

What do the screens show for `CC(C)(C)OC(=O)N1CCC(c2c(C(=O)NCC3CCN(C4CCCC4)C3)cnn2-c2ccc(F)cc2)CC1` (stereo not drawn)?
Shiga inhibitor: -13; Cycloheximide cs: 1; HCMV inh: inconclusive; HCV inhibitor: -15%; Pf growth 96h: -10%; Pf growth 48h: 2.6µM*

What do the screens show for `COc1ccc(Cl)cc1NC(=O)CNc1ccccc1CN(C)C1CCCCC1`?
Shiga inhibitor: 13; Cycloheximide cs: 3; HCMV inh: 3; HCV inhibitor: -28%; Pf growth 96h: inconclusive; Pf growth 48h: inconclusive

What do the screens show for `CCN(C(=O)Cc1c(C(=O)O)c(C)cn1C)c1cccc(Cl)c1`?
HCMV inh: 11

How did C[n+]1ccn(CC(=O)c2cc(C(C)(C)C)c(O)c(C(C)(C)C)c2)c1 do in these assays?
Shiga inhibitor: -11; Cycloheximide cs: -4; HCMV inh: -26; HCV inhibitor: -15%; Pf growth 96h: 20%; Pf growth 48h: 9.3µM*

What do the screens show for `CCC(=O)Nc1ccc2c(c1)nc1n2CCSC1`?
Shiga inhibitor: -2; Cycloheximide cs: 14; HCMV inh: -31; HCV inhibitor: 9%; Pf growth 96h: 12%; Pf growth 48h: 21%

What do the screens show for `Cc1cccc(N(Cc2ccccc2)C(=O)CSC(C)C(=O)Nc2cc(C)on2)c1` (stereo not drawn)?
HCMV inh: -29; HCV inhibitor: 8%; Pf growth 96h: 10µM*; Pf growth 48h: inconclusive

How did Cc1cc(C)n(-c2nc3ccccc3c(=O)n2OCC(=O)Nc2c(C)cccc2C)n1 do in these assays?
Shiga inhibitor: 3; Cycloheximide cs: 1; HCMV inh: 6; HCV inhibitor: -9%; Pf growth 96h: 13µM*; Pf growth 48h: inconclusive

Results for COc1ccc(NC(=O)Nc2cccc3ccccc23)c(OC)c1 ?
Shiga inhibitor: -3; Cycloheximide cs: -1; HCMV inh: -27; HCV inhibitor: -24%; Pf growth 96h: inconclusive; Pf growth 48h: 122%

What do the screens show for `CCCCCC(=O)Nc1ccc(N2CCN(CC)CC2)c(Cl)c1`?
Shiga inhibitor: 103*; Cycloheximide cs: 60*; HCMV inh: 60; HCV inhibitor: 22µM*; Pf growth 96h: 11%; Pf growth 48h: 9%

Results for CCCC1(C)Nc2ccccc2-c2nc3ccccc3n21 (stereo not drawn) ?
Shiga inhibitor: 81*; Cycloheximide cs: 53*; HCMV inh: 73; HCV inhibitor: -16%; Pf growth 96h: 2.1µM*; Pf growth 48h: inconclusive

Results for COc1ccc(OC)c(CCNC(=O)CC2Oc3ccc(C)cc3NC2=O)c1 (stereo not drawn) ?
Shiga inhibitor: -5; Cycloheximide cs: -5; HCMV inh: -6; HCV inhibitor: -6%; Pf growth 96h: 10µM*

Results for CC1(C)Cc2c(sc(NC(=O)C(=O)NCC3CCCO3)c2C(N)=O)CO1 (stereo not drawn) ?
Shiga inhibitor: -4; Cycloheximide cs: -2; HCMV inh: -15; HCV inhibitor: 9%; Pf growth 96h: inconclusive; Pf growth 48h: -24%

Results for O=C1CN(C(=S)NC(=O)c2ccccc2[N+](=O)[O-])CCN1 ?
Shiga inhibitor: -7; Cycloheximide cs: -1; HCMV inh: -18; HCV inhibitor: 34%; Pf growth 96h: 7.4µM*; Pf growth 48h: 6%

What do the screens show for `COc1ccc(NC(=O)NN2CCN(C)CC2)cc1OC`?
Shiga inhibitor: 21*; Cycloheximide cs: 27*; HCMV inh: 24; HCV inhibitor: 5%; Pf growth 96h: 29%; Pf growth 48h: 32%
